# Bioassay records (PubChem)
# PTHR1 agonist: PTHR1 (human) receptor agonism; Q03431; HEK293 GP2 PTHR1 cells, GloSensor cAMP luminescence, 1 h; Potency, µM (doses to about 115 µM), without a hit: at the top dose activation, most hits filed as activators; actives 0.075% (n = 410,000); AID 743266; also: nearly all actives have a fitted effect of over 55% in size
#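 HEK-293-derived GP2 cells expressing PTHR1 and a GloSensor cAMP reporter, 3,000/well, plated overnight, given luciferin plus IBMX (each 0.5 mM as added) for 1 h at 37 °C, then compound for 1 h at 37 °C. Luminescence was read after 15 min at room temperature.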
# GRP78 ERSR act: induces the endoplasmic reticulum stress response in human glioma cells | AID 602332 | actives 0.02% (n = 420,000) | Potency, µM, for the others: at the highest dose activation, usual class: activators | U87-MG GRP78 promoter luciferase reporter, 16 h; also: series mostly up to about 76 µM; % of control where 0% means no effect; nearly all actives have a fitted effect of over 35% in size
#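 Stably transfected U87-MG glioma cells carrying a GRP78-based luciferase sensor; 16 h compound incubation. Luminescence end-point read 10 min after Bright-Glo addition at room temperature.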
# GLP-1R inv ag: acts as inverse agonist at human GLP-1 receptor; HEK293 GLP-1R CRE-luciferase, luminescence, 24 h; GLP-1R form is constitutively active; P43220; actives 1.6% (n = 410,000); Potency, µM (titrated, usually from 38.3 µM), without a hit: top-dose activity change, negative = inhibition, most hits filed as inhibitors; also: % is scaled to controls: 0 for no effect and ±100 for the full control effect; nearly all actives have a fitted effect of over 55% in size
#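 Luminescence readout: a drop in cAMP-driven luciferase signal flags inverse agonism at a constitutively active GLP-1R stably expressed in HEK293. Compound exposure lasted 24 hr at 37 deg C, 5% CO2.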
# GLP1R ag: GLP-1 receptor (human) agonism; P43220; Potency, µM (series often up to 45.6 µM), for inactives: top-dose activation, most hits filed as activators; HEK293 GLP-1R CRE-luciferase, luminescence, 4-6 h; cells express a hypersensitive GLP-1R form; actives 0.007% (n = 380,000); also: % of control where 0% means no effect
# GLS inh: inhibitors of human glutaminase (GLS); O94925; GLS enzymatic activity, qHTS titration; Potency, µM (highest dose often 45.5 µM), without a hit: top-dose activity change, negative = inhibition, most hits filed as inhibitors; actives 0.21% (n = 410,000); also: % is scaled to controls: 0 for no effect and ±100 for the full control effect
# Target sequence (O94925 whole entry, looked up): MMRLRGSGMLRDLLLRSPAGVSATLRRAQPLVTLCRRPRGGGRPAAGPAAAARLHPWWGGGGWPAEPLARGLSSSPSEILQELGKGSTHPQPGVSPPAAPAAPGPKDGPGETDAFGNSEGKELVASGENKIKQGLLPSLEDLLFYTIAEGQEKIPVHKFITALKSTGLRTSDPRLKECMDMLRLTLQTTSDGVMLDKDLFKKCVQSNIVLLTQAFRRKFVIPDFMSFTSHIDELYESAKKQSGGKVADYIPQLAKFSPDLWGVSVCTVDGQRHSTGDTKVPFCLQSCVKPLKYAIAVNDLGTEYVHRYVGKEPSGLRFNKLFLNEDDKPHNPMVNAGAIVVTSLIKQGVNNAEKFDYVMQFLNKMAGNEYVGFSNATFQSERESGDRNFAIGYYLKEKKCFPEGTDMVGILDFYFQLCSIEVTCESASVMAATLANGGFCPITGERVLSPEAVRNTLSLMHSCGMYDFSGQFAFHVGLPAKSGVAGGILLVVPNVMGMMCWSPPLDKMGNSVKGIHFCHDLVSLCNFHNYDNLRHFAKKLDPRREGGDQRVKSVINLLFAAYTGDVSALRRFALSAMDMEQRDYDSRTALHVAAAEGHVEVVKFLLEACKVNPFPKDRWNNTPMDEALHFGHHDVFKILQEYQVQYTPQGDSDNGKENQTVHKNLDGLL
#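 Compounds were pin-transferred onto hKGA, after which L-glutamine (1 mM solution) and a detection mix of glutamate oxidase, HRP and Amplex Red were added. Initial and 30 min RT fluorescence reads were collected.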
# 12-LOX inh: blocks human arachidonate 12S-lipoxygenase; actives 1.1% (n = 580,000); purified 12hLO, xylenol orange hydroperoxide absorbance; P18054; Potency, µM (titrated, usually from 108 µM), for inactives: at the highest dose activity change, negative = inhibition, actives largely listed as inhibitors; also: % is scaled to controls: 0 for no effect and ±100 for the full control effect
#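 Hydroperoxide product was detected by ferrous iron/xylenol orange as the 573 to 405 nm absorbance ratio. Arachidonic acid at 40 uM (final) was turned over for 30 min at room temperature by 150 nM human 12hLO, pH 7.0 Hepes buffer, after 15 min compound preincubation.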
# * = called active by the depositor; i = inactive; ? = inconclusive; · = not tested or not shown; ! = not confirmed by another sample; [ ] = another dose, or the depositor's remark. Most compounds without a hit are left out; they make up all but 2.3% or so of the library. Calls follow the shape of the dose curve; as a rule, active = well fitted curve in the direction sought with a large enough effect; inconclusive = small, poorly fitted or top-dose-only effect, or another doubt; inactive = no such curve, though single readings can be large; an effect the other way counts as inactive or inconclusive. Potency is read from the fitted curve at half-maximal effect.
SMILES,PTHR1 agonist,GRP78 ERSR act,GLP-1R inv ag,GLP1R ag,GLS inh,12-LOX inh
O=C(NCc1cccs1)c1cc(-c2cccc(C(F)(F)F)c2)c2nncn2n1,·,·,·,·,·,-6%[6.33 µM]
NC(=S)N=Nc1c(O)n(CCCl)c2ccccc12,-7%,-3%,2.8µM*,23%,-1%,8%
CC1(C)Cc2c(sc(NC(=O)c3ccccc3)c2C(=O)O)CO1,-26%,-1%,-16%,-1%,-8%,-24%
COc1cccc(/C=N/NC(=S)NCCc2ccccc2)c1OC,-25%,6%,2%,25%,6%,?
Cc1c(C(=O)N2CCc3ccccc3C2)oc2ccc(F)cc12,·,·,·,·,·,-3%
COc1ccc(CC2S/C(=N/N=C/c3ccccc3O)NC2=O)cc1 (configuration not stated),i,-2%,2.5µM*,-1%,5%,14%
Fc1ccc(C(NCCc2ccc(Cl)cc2)c2nnc(-c3ccccc3)o2)c(Cl)c1 (configuration not stated),-45%,-3%,10µM*,·,2%,-13%
CC(C)COc1cccc(C(=O)NC(=S)Nc2cccc(NC(=O)c3ccccc3Cl)c2)c1,i,-2%,5%,1%,2%,28µM*
O=C(Cn1cnc2ccccc2c1=O)N1CCN(c2ccc(Cl)cc2)CC1,·,·,·,·,·,-14%
Cc1ccc(C(C)C)c(OCC(O)CN2CCN(CCO)CC2)c1 (configuration not stated),-24%[57.5 µM],-4%,?,11%,-2%,10µM*
O=C(COC(=O)c1ccccc1O)Nc1ccccc1N1CCCC1=O,·,·,·,·,·,-21%
O=C(O)CCC(=O)N1Cc2ccccc2CC2(CCN(Cc3cccnc3)C2)C1 (configuration not stated),·,·,·,·,·,8%[6.33 µM]
c1ccc(-c2ccc(OCCCn3cncn3)cc2)cc1,-31%[57.5 µM],11%,-5%,21%,1%,1.4µM*
O=c1oc2c(-c3cccc(F)c3)cc(O)cc2s1,-68%,-3%,-7%,-8%,21%,35µM*
COC(=O)[C@H]1[C@H](CO)[C@H]2Cn3c(ccc(Br)c3=O)[C@H]2N1Cc1ccccc1Cl,·,·,·,·,·,35µM*
c1ccc(CCCN2CCN(c3ccccn3)CC2)cc1,-49%,-2%,-10%,-2%,1%,4.5µM*
COc1cccc(NC(=O)CCc2c(C)c3ccc(OC)c(C)c3oc2=O)c1,·,·,·,·,·,-2%
CC(=O)NC1=NN(C(C)=O)C2(S1)C(=O)N(CC(C)C)c1ccc(Br)cc12 (configuration not stated),·,·,·,·,·,24%
CCCCN(Cc1ccccc1)c1ccc(C(=O)O)cc1NS(=O)(=O)c1ccc(C)c(C)c1,·,·,·,·,·,8.9µM*
Cc1ccc(CN(C)C(=O)c2cc(S(=O)(=O)Nc3ccc(C)cc3)ccc2C)cc1,·,·,·,·,·,1%
O[C@H]1C[C@H](c2ccccc2)N(Cc2cccs2)C[C@@H]1n1cc(-c2ccc(F)cc2)nn1,-20%,-13%,?,3%,-9%,35µM*
CCC(=O)N1CCN(c2ccc(NC(=O)c3cc4ccccc4o3)cc2Cl)CC1,-20%,-12%,11µM*,-38%,-1%,0%
CN1C(=O)C(=O)/C(=C(/O)c2ccc(Br)cc2)C1c1ccc(F)cc1 (configuration not stated),-35%,-4%,13%,-1%,6%,25µM*
CCOc1ccc(OCCCC(=O)N2CCN(S(=O)(=O)c3ccc(Cl)cc3)CC2)cc1,-33%,-4%,-17%,-6%,4%,45µM*
Cc1cc(C)cc(NC(=S)N(Cc2ccc(Cl)cc2)Cc2ccc(C(=O)O)cc2)c1,-17%,?,?,8%,0%,35µM*
SMILES,PTHR1 agonist,GRP78 ERSR act,GLP-1R inv ag,GLP1R ag,GLS inh,12-LOX inh
Cc1cc(=O)oc2cc(OCC(=O)N(C)C3(C#N)CCCCC3)ccc12,·,·,·,·,·,4%
O=C(N/N=C\c1ccncc1)c1ccccc1O,-9%,1%,-6%,0%,-2%,-1%
OC1CC2CCC(C1)N2CCCN1c2ccccc2Sc2ccc(Cl)cc21 (configuration not stated),-16%,-11%,2.8µM*,9%,4%,?
COc1ccc(C)cc1NC(=O)CCn1nc(-c2cccs2)oc1=O,·,·,·,·,·,29%
CC1CCN(C(=O)C(=O)N2CCN(c3nc(-c4ccco4)c4c(c3C#N)CC(C)(C)OC4)CC2)CC1,·,·,·,·,·,14µM*
O=C(NCc1ccc(Cl)cc1)C1CCCN(c2ncnc3nc[nH]c23)C1 (configuration not stated),·,·,·,·,·,0%
COc1ccc2c(C)c(CCC(=O)N3CCN(Cc4ccccc4)CC3)c(=O)oc2c1,·,·,·,·,·,-2%
CCCCNC(=S)NCCN1CCCCC1,i,-6%,-12%,-8%,31%,?
CCCOc1ccc(NC(=O)CC2C(=O)N(CC)C(=S)N2CCNC(C)=O)cc1 (configuration not stated),i,-3%,2%,2%,-1%,1%
CC1=CN2C(=N)/C(=C/c3ccc([N+](=O)[O-])o3)C(=O)N=C2S1,-1%,-11%,?,-10%,-7%,45µM*
CN(C1=C(N2CCOCC2)C(=O)c2ccccc2C1=O)c1ccccc1,-17%,-3%,10µM*,-13%,3%,-2%
Cc1cccc(C)c1-n1c(C)cc(/C=N/NC(N)=S)c1C,i,-6%,11µM*,-7%,25%,0%
COc1ccccc1Nc1sc(C(=O)c2ccc(Br)cc2)c(N)c1C(N)=O,·,·,·,·,·,-34%
CC1(CCCCc2ccccc2)COc2ccc(C(=O)Nc3cccnc3)cc2N1 (configuration not stated),·,·,·,·,·,18%[176 µM]
CCN1C(=O)[C@H]2[C@@H](c3ccc(-c4cccc(Cl)c4)cc3)N[C@@](C)(C(=O)OC)[C@H]2C1=O,i,11%,11µM*,7%,-10%,?
C[S+](=O)([O-])CCn1ncc2cc(OCc3cccc(-c4cccnc4)c3)ccc21,·,·,·,·,·,13%[176 µM]
COc1ccc(C(=O)c2ccccc2)c(OCc2ccccc2C#N)c1,·,·,·,·,·,11%
COc1cccc(C2=Nn3c(nnc3-c3ccccc3O)SC2)c1,-21%,-1%,0%,6%,3%,0%
CNC(=O)CCn1ncc2cc(OCc3ccccc3-c3ccc(F)cc3)ccc21,·,·,·,·,·,3%[176 µM]
Cc1ccc(S(=O)(=O)NC2CCCc3ccccc32)cc1C (configuration not stated),-8%[57.5 µM],-7%,5µM*,2%,4%,0%
CN(c1cccc(NC(=O)CN(c2cccc(Cl)c2)S(=O)(=O)c2ccc(Cl)cc2)c1)S(C)(=O)=O,-22%,-2%,7.9µM*,3%,5%,?
Cc1ccc(CNC(=S)Nc2ccc(NS(=O)(=O)c3ccc(C)cc3)cc2)cc1,-7%,-4%,10µM*,0%,0%,?
CC(C)(C)c1cc(/C=C/C(=O)O)cc(C(C)(C)C)c1O,·,·,·,·,·,8.9µM*
